Compounds with a hit are over-represented: about 3.3% of the library has one in this group of screens.
GAA850 FXN act: frataxin GAA850 promoter activation | activation, % at 6 µM | HEK293 lucGAA850 FXN promoter luciferase reporter, 24 h; percent of 10 µM SAHA response | 0.56% of 360,000 active;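 active means activation above the average of all compounds screened plus 3 SD, cutoff fixed separately per campaign, cut at about 7.5% in these data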;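 further: 0% = DMSO wells and 100% = 10 µM SAHA wells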
Statin myotox sup: protects C2C12 myotubes from simvastatin toxicity; ATP luminescence, 48 h; scaled: DMSO 0, geranylgeraniol control 100; rescue of ATP level, % at 7.49 µM; 0.78% of 330,000 active; AID 602340;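 active means mean ATP rescue above about 67%, or every replicate alone reaching that limit, limit read from the data, passing the limit was not always enough; inconclusive means no clear call, values can overlap the other calls; inactive means mean under the limit and some replicate under it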;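 further: myotubes were challenged with 10 µM simvastatin during compound exposure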
Wnt bcat act: activates Wnt/beta-catenin signaling in a reporter cell assay. activator, plate reader. activation, % at 9.35 µM. 1.2% of 300,000 active; in the data active means activation above about 30%, passing the limit was not always enough; inconclusive means no clear call, values can overlap the other calls;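 further: 0% = neutral control wells and 100% = positive control wells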
esBAF inh: inhibitors of esBAF chromatin remodeling in mouse ES cells. AID 602393. 2% of 350,000 active. reporter increase, % at 12.5 µM. Bmi1-luciferase knock-in reporter, 24 h; 100% = twice the neutral-well signal; in the data active means activation above about 40%; inconclusive means no clear call, values can overlap the other calls;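 further: 0% = median of the plate's neutral control wells and 100% = double that signal; a rise in the Bmi1 reporter signal indicates esBAF inhibition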
MITF TRPM1 HTS: activators of MITF-driven TRPM1 promoter activity in SK-MEL-5 cells | SK-MEL-5 TRPM1-promoter luciferase, 24 h; % of positive control, neutral wells = 0 | activation, % at 12.5 µM | 0.75% of 300,000 active | AID 588334;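 active means mean activation of at least 80% with every replicate also reaching 80%; inconclusive means mean reaches 80% but some replicate falls short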;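 further: 0% = neutral control wells and 100% = parthenolide positive control wells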
Active calls of the source: *; ? = inconclusive; nt = no result shown.

SMILES	GAA850 FXN act	Statin myotox sup	Wnt bcat act	esBAF inh	MITF TRPM1 HTS
COc1ccc([C@@H]2[C@@H]3C(=O)N(C(C)(C)C)C(=O)[C@@H]3[C@]3(C)C(=O)N(c4cccc(C)c4)C(=O)N23)cc1	4	10	-3	1	7
CCn1c(SCc2nc3ccccc3s2)nnc1-c1ccccc1	7	29	nt	46*	6
CCN(CC)c1ccc(NC(=O)c2cccnc2)cc1	1	-33	37*	32	57
COc1ccccc1C(=O)Nc1nnc(SCC(=O)Nc2ccc3c(c2)oc2ccccc23)s1	4	nt	49*	nt	54
COc1ccccc1NS(=O)(=O)c1cccc(NC(=O)c2nc3nc(C)cc(C)n3n2)c1	0	126*	-2	6	nt
COc1ccc(S(=O)(=O)N2CCCC2)cc1OC	1	-2	-4	-9	-1
Cc1ccc(S(=O)(=O)NCCN=C(CN2CCCC2)NS(=O)(=O)c2ccc(C)cc2)cc1	-1	112*	-2	4	3
O=C(C[C@@H]1CC[C@H]2[C@@H](COC[C@H](O)CN2Cc2cccc(Cl)c2)O1)Nc1nccs1	nt	56	nt	2	nt
CSc1cccc2sc(NC(=O)C3=COCCO3)nc12	2	1	6	57*	68
C[C@@H]1CN([C@@H](C)CO)C(=O)Cc2cc(NC(=O)Nc3ccc4c(c3)OCO4)ccc2O[C@H]1CN(C)C(=O)Nc1ccccc1	nt	25	nt	8	nt
COc1ccc(NC(=O)Nc2ccccc2OC)cc1	7	-26	16	48*	?
CN1CCN(c2ccc(NC(=S)NC(=O)c3cccc4ccccc34)cc2)CC1	2	7	3	-2	-63
COc1ccc(Nc2nc3ccccc3n3nnnc23)cc1	4	-79	nt	5	0
CCCNC(=O)Cc1c(O)c2ccccc2[nH]c1=O	-2	108*	nt	1	15
CCOc1ccc(Nc2nc(-c3cccnc3)cs2)cc1	2	-21	14	50*	nt
COc1ccc(N=Cc2c(O)c3ccccc3n2C(C)=O)cc1	2	5	30*	27	28
C[C@@H]1CN([C@H](C)CO)C(=O)c2cc(NC(=O)Cn3cnnn3)ccc2O[C@H]1CN(C)C(=O)Nc1ccc2c(c1)OCO2	nt	-21	nt	3	nt
COc1ccc(C(=O)/C=C/Nc2cc(C)ccn2)cc1	-3	nt	-1	nt	nt
Fc1ccc(/C=C/c2nnc(-c3cccs3)o2)cc1	3	nt	53*	nt	66
O=C(C[C@H]1C[C@H]2c3cc(NS(=O)(=O)c4ccc(F)cc4)ccc3O[C@H]2[C@H](CO)O1)N1CCOCC1	nt	-4	nt	0	nt
Cc1ccc(N=Nc2c(C)[nH]n(C(N)=S)c2=O)cc1C	3	nt	13	nt	4
CCCNC(=O)C[C@@H]1CC[C@H]2[C@H](COc3ccc(NC(=O)c4ccc(C(F)(F)F)cc4)cc3C(=O)N2C)O1	nt	21	nt	27	nt
COc1ccc(Nc2cc3n(c(=O)n2)CCc2cc(OC)c(OC)cc2-3)cc1	1	-12	0	11	41
Cc1[nH]nc2c1C(c1ccsc1)C(C#N)=C(N)O2 (stereo not given)	0	141*	nt	-10	-13
Nc1ncccc1OCc1ccc(Br)cc1	3	nt	6	nt	102*
SMILES	GAA850 FXN act	Statin myotox sup	Wnt bcat act	esBAF inh	MITF TRPM1 HTS
O=C(C[C@H]1C[C@H]2c3cc(NC(=O)CC4CC4)ccc3O[C@H]2[C@H](CO)O1)NCC1CC1	nt	0	nt	1	nt
C=CCSc1n[nH]c(-c2ccc(OCCCC)cc2)n1	2	-59	-2	48*	67
O=C(CC1CC1)N[C@@H]1CC[C@@H](CCNS(=O)(=O)c2ccc(Cl)cc2)O[C@H]1CO	nt	-1	nt	-4	nt
Cc1c(NC(=O)/C(C#N)=C/c2ccccc2)c(=O)n(-c2ccccc2)n1C	1	nt	2	nt	-8
CCOCC(=O)Nc1cc(C(=O)Nc2ccccc2)ccc1Cl	3	-7	11	51*	27
CCC(C)(C)NC(=O)CN(Cc1cccs1)C(=O)CNS(=O)(=O)c1ccc(C)cc1	-1	83*	-8	-3	0
CCCCOc1ccc(-c2ncc(Cl)cn2)cc1	4	10	-2	86*	105*
Cc1cccc(NC(=O)CSc2nc3ccccc3o2)c1	2	0	nt	47*	nt
CO[C@@H]1CN(C)C(=O)c2cc(NC(=O)C3CCOCC3)ccc2OC[C@@H](C)N(S(=O)(=O)c2ccc(C)cc2)C[C@H]1C	nt	9	nt	2	nt
Cc1cc(=O)n2c(C)n[nH]c2n1	0	120*	-1	-1	nt
Cc1cc(C)nc(Nc2ccc(C)c([N+](=O)[O-])c2)n1	5	-12	9	49*	42
Cn1cc(-c2coc3c(C(=O)NCc4ccco4)cccc23)cn1	3	2	nt	72*	nt
C[C@@H]1CN([C@@H](C)CO)C(=O)c2cc(NS(=O)(=O)c3cccs3)ccc2O[C@@H](C)CCCCO[C@@H]1CN(C)Cc1ccc(C(F)(F)F)cc1	nt	116*	nt	-3	nt
O=C(C1CC1)N1CC[C@@H]2[C@H]1c1cc(Br)ccc1N[C@@H]2CO	nt	8	nt	47*	nt
N#C[C@@H]1[C@@H](c2ccc(C#Cc3ccccc3F)cc2)[C@@H](CO)N1C(=O)C1CCCCC1	nt	23	nt	51*	nt
C[C@@H]1CN([C@@H](C)CO)C(=O)c2cc(NC(=O)Nc3ccc(C(F)(F)F)cc3)ccc2O[C@@H](C)CCCCO[C@@H]1CN(C)C(=O)CCCN(C)C	nt	42	nt	-1	nt
Cc1oc2cc(O)cc(C)c2c(=O)c1-c1cnn(-c2ccccc2)c1	0	89*	-2	9	nt
O=C(N/N=C\c1ccccn1)c1ccccc1O	6	nt	36*	nt	10
COc1ccc(C#Cc2c(-c3ccccc3)n(C)c3ccccc23)cc1	0	1	-4	1	-18
O=C(Nc1ccc(OC(=O)c2ccco2)cc1)c1ccco1	4	-4	9	-8	nt
CCOC(=O)C1(Cc2cccc(OC)c2)CCCN(C(=O)CCN2CCCO2)C1 (stereo not given)	6	-1	22	68*	76
CN1CCN(C(=O)c2ccc(-c3cccs3)s2)CC1	1	nt	36*	nt	nt
CCc1ccccc1N(CC(=O)NC1CCCCC1)C(=O)CNC(=O)c1ccco1	0	33	-3	0	13
CCc1ccc(NC(=S)Nc2cccc3cnccc23)cc1	2	10	34*	62*	7
C(=C\c1nc(-c2ccccc2)no1)/c1ccccc1	6	1	24	8	42
SMILES	GAA850 FXN act	Statin myotox sup	Wnt bcat act	esBAF inh	MITF TRPM1 HTS
C[C@@H]1CN([C@@H](C)CO)C(=O)c2cc(-c3cccc(F)c3)cnc2O[C@H]1CN(C)C(=O)C1CC1	nt	-18	nt	nt	nt
CO[C@@H]1CN(C)C(=O)c2cc(NC(=O)c3ccc4c(c3)OCO4)ccc2OC[C@H](C)NC[C@H]1C	nt	1	nt	-4	nt
CCc1ccc(NC(=O)C2CCCN(S(=O)(=O)c3cccs3)C2)cc1 (stereo not given)	-2	-34	-6	2	-18
CCCN(C)C[C@H]1OCCCC[C@H](C)Oc2ccc(NC(=O)CCC(F)(F)F)cc2C(=O)N([C@H](C)CO)C[C@H]1C	nt	-9	nt	-6	nt
COc1ccc(-c2coc3cc(OC)cc(OC)c3c2=O)cc1	2	1	1	63*	61
O=C(Nc1cccc(-n2cnnn2)c1)c1ccco1	-2	111*	-2	5	-1
COc1ccc(-c2nc3ccc([N+](=O)[O-])cc3[nH]2)cc1	2	nt	50*	nt	47
CN(C)CC(=O)N[C@H]1CC[C@@H](CCNS(=O)(=O)c2ccccc2)O[C@@H]1CO	nt	2	nt	1	nt
O=C(CN1CCCCC1)Nc1nc(-c2ccccc2)cs1	4	-2	9	55*	36

Source: PubChem BioAssay
